Shown are actives, neighbours in structure and some others; about 2.4% of the full set was active somewhere.
Pol beta inh: blocks human DNA polymerase beta activity; AID 485314; actives 1.3% (n = 340,000); Pol beta primer extension/strand displacement, fluorescence kinetic; P06746; Potency, µM (titrated, usually from 114 µM), for inactives: at the highest dose activity change, negative = inhibition, usual class: inhibitors; also: % is scaled to controls: 0 for no effect and ±100 for the full control effect
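Homogeneous kinetic assay of primer extension and strand displacement by 10 nM Pol beta, preincubated 15 min at room temperature with compound before 50 nM substrate (final) was added. Read at 0 and 10 min; four-parameter Hill fit.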
TDP1 inh: blocks human tyrosyl-DNA phosphodiesterase 1; recombinant TDP1, AlphaScreen DNA substrate cleavage; Potency, µM (doses to about 130 µM), without a hit: top-dose activity change, negative = inhibition, usual class: inhibitors; Q9NUW8; actives 0.28% (n = 350,000); also: % is scaled to controls: 0 for no effect and ±100 for the full control effect; nearly all actives have a fitted effect of over 40% in size
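AlphaScreen read-out: signal falls as enzyme removes the 3' tyrosine-FITC from a 5'-biotinylated DNA oligo (15 nM, 5 min, RT). Enzyme was E. coli-made recombinant Tdp1 at 1 nM, exposed to compound for 15 min beforehand; beads 10 ug/ml, 10 min.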
POLI inh: inhibitors of human DNA polymerase iota | Potency, µM (top dose mostly 115 µM), for the others: at the top dose activity, negative = inhibition, most hits filed as inhibitors | AID 588590 | Q9UNA4 | actives 1% (n = 390,000) | Pol iota fluorescent replication assay, 10 min
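Pol iota at 10 nM preincubated 15 min with compounds at room temperature; reaction started with fluorescent substrate, 50 nM final. Fluorescence read kinetically at 0 and 10 min; buffer-only wells as negative control.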
Pol eta inh: blocks human DNA polymerase eta activity; Q9Y253; recombinant Pol eta, fluorescent DNA replication assay; Potency, µM (highest dose often 114 µM), inactives show at the top dose activity change, negative = inhibition, hits mostly inhibitors; actives 1.2% (n = 390,000); also: % is scaled to controls: 0 for no effect and ±100 for the full control effect
Target sequence (Q9Y253 whole entry, looked up): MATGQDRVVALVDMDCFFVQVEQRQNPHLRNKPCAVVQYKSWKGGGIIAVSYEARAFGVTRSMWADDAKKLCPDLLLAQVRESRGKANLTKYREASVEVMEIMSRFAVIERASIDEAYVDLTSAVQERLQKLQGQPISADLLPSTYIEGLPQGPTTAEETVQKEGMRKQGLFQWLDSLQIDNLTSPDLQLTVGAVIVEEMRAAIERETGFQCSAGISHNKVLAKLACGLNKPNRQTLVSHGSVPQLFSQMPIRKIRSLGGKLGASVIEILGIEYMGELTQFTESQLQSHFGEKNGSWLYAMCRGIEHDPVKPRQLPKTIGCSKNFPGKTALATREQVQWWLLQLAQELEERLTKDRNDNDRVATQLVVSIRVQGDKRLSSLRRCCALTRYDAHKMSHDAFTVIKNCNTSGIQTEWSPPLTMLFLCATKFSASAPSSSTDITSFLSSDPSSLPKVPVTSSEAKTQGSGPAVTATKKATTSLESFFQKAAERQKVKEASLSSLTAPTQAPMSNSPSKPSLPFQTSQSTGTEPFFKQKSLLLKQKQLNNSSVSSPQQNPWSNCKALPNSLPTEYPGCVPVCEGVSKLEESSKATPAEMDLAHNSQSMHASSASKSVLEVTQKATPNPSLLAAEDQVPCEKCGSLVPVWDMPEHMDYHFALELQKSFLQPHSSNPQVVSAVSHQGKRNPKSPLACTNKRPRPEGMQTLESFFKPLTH
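Pol eta at 10 nM preincubated with compounds 15 min at room temperature; reaction started with fluorescent substrate (50 nM final) and read kinetically at 0 and 10 min.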
POLK inh: inhibitors of human DNA polymerase kappa; Q9UBT6; purified Pol kappa, fluorescent DNA synthesis assay, 10 min; Potency, µM (series often up to 107 µM), for inactives: top-dose activity, negative = inhibition, actives largely listed as inhibitors; actives 0.53% (n = 400,000); AID 588579; also: % is scaled to controls: 0 for no effect and ±100 for the full control effect
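Enzyme at 10 nM met test compounds for 15 min at room temperature. Substrate addition (50 nM final) began the reaction, which was monitored by fluorescence at 0 and 10 min.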
The depositor's hits bear a star; ! = a repeat was not active; [ ] = another dose, or the depositor's remark. Calls follow the shape of the dose curve; as a rule, active = well fitted curve in the direction sought with a large enough effect; inconclusive = small, poorly fitted or top-dose-only effect, or another doubt; inactive = no such curve, though single readings can be large; an effect the other way counts as inactive or inconclusive. Potency is read from the fitted curve at half-maximal effect.

Screening CCC(C)NC(=O)c1ccc2nc(Cc3ccccc3)oc2c1 (centres undefined) returned Pol beta inh -0.2%, TDP1 inh -3.0%, POLI inh 40.7%, Pol eta inh 5.1% and POLK inh -13.5%[60.1 µM].
For CC1=NN(c2ccccc2)C(=O)/C1=C/C=C/c1ccccc1 the results were Pol beta inh 35.5%, TDP1 inh 13.3%, POLI inh 9.3%, Pol eta inh 15.8µM* and POLK inh -2.8%.
For Cc1c(P(=S)(c2ccccc2)c2ccccc2)c2ccccc2n1Cc1ccccc1 the results were TDP1 inh 0.4%.
NN1C(=O)/C(=C\c2ccco2)SC1=S was read as Pol beta inh 7.94µM*, POLI inh inconclusive, Pol eta inh -24.2% and POLK inh inconclusive.
`CCOc1ccc2oc(C(=O)Nc3nccs3)c(C)c2c1` gave TDP1 inh -8.6%, POLI inh 19.9%, Pol eta inh 22.4µM* and POLK inh -2.3%.
Screening C=CCn1c(C)nnc1SCC(=O)N1c2ccccc2NC(=O)C1(C)C returned Pol eta inh -5.7%.
For O=c1c2ccccc2nc2sc(Nc3ccc(F)cc3)nn12 the results were TDP1 inh 56.2µM*, POLI inh 12.8%, Pol eta inh -8.0% and POLK inh -3.7%.
`N#C/C(=C(/O)CSc1nnc(Cc2cccs2)n1C1CCCCC1)c1nc2ccccc2[nH]1` gave Pol beta inh 17.8µM*, TDP1 inh 1.0%, POLI inh inconclusive, Pol eta inh 25.1µM* and POLK inh inconclusive.
Screening Cc1ccc(Cl)cc1NS(=O)(=O)c1cc2c(cc1Cl)CCC(=O)N2 returned TDP1 inh 1.7%.
`COc1ccc(OC)c(NC(=O)Nc2cccc3ccccc23)c1` gave Pol beta inh 2.9%, TDP1 inh 3.6%, POLI inh 15.7%[58.9 µM], Pol eta inh -18.8% and POLK inh -8.3%.
COc1ccc(CCNC(=O)Cn2cnc3scc(-c4ccccc4)c3c2=O)cc1OC was read as Pol beta inh -2.0%, TDP1 inh 2.7%, POLI inh 11.7%, Pol eta inh -5.6% and POLK inh -0.7%.
For COc1cc(/C=C2\C(=O)NN(c3ccc(C)cc3)C2=O)cc([N+](=O)[O-])c1O the results were Pol beta inh inconclusive, TDP1 inh -3.7%, POLI inh -11.2%, Pol eta inh 22.4µM* and POLK inh -26.4%.
`O=C(Nc1ccc(F)cc1F)c1cc2ccc3cccnc3c2[nH]1` gave Pol beta inh 17.8µM*, TDP1 inh -7.4%, POLI inh inconclusive, Pol eta inh -9.0% and POLK inh -41.7%.
COc1ccc(N2C(=O)c3ccccc3NC2c2ccc(OC)c(COc3ccc(NC(C)=O)cc3)c2)cc1 (centres undefined) was read as TDP1 inh 3.0%, POLI inh -15.3% and POLK inh -4.7%.
`O=C(O)C1Nc2c(Cl)cc(Cl)cc2C2C=CCC12` (centres undefined) gave Pol beta inh inconclusive, POLI inh 3.98µM*, Pol eta inh 2.82µM* and POLK inh 8.91µM*.
COc1ccc(-c2cc(C(=O)N3CCCCCC3)c3ccccc3n2)c(OC)c1 was read as Pol beta inh 22.4µM*, TDP1 inh -3.8%[56.1 µM], POLI inh 79.4µM*, Pol eta inh inconclusive and POLK inh -38.9%.
Screening CCOC(=O)c1c(SCC(=O)Nc2nc3ccc(C)cc3s2)nc(=O)[nH]c1C returned Pol beta inh inconclusive, TDP1 inh -5.2%, POLI inh 89.1µM*, Pol eta inh -10.1% and POLK inh -11.7%[60.1 µM].
For NC(=O)c1c(NC(=O)CN2C(=O)CCC2=O)sc2c1CCCCC2 the results were Pol beta inh -22.1%, TDP1 inh 1.1%, POLI inh 31.0%, Pol eta inh -17.4% and POLK inh 4.0%.
Screening CCCn1c(/C=C/c2ccco2)nc2ccccc21 returned Pol beta inh 22.4µM*, TDP1 inh 8.3%, POLI inh 44.7µM*, Pol eta inh 12.6µM* and POLK inh -35.5%.
Screening O=C(Nc1cc(OC(=O)C(F)(F)F)c2nonc2c1OC(=O)C(F)(F)F)C(F)(F)F returned TDP1 inh 5.8%, POLI inh -5.2% and POLK inh -17.1%.
For CCOC(=O)c1c(C)n(-c2ccccc2)c2ccc(OC(=O)c3ccccc3)cc12 the results were Pol beta inh -17.2%, TDP1 inh 0.4%[12.3 µM], POLI inh 8.6%, Pol eta inh -9.4% and POLK inh -21.3%.
Cc1nc(-c2ccc(C(=O)O)cc2)cs1 was read as Pol beta inh 79.4µM*, TDP1 inh 0.0%, POLI inh -0.7%, Pol eta inh -8.8% and POLK inh -8.9%.
`COc1cccc(CN2Cc3cccc4c3[C@H](C=CC4)CC2=O)c1` gave POLI inh -11.6% and POLK inh -19.4%.
Screening CC(=O)OCC1=C(C(=O)O)N2C(=O)C(NC(=O)Cc3ccccc3)C2SC1 (centres undefined) returned POLI inh 50.1µM* and POLK inh 44.7µM*.
Screening CCOC(=O)c1c(NC(=O)C2CC(Cl)=CCC2C(=O)O)sc2c1CCCCC2 (centres undefined) returned Pol beta inh 35.5µM*, TDP1 inh 22.4µM*, POLI inh -1.5%, Pol eta inh -10.5% and POLK inh -23.4%.
Screening O=c1cc(-c2ccccc2O)oc2cc(O)cc(O)c12 returned TDP1 inh 7.1% and POLK inh -4.3%[19.4 µM].
For CCCOc1ccc(C2c3c(-c4ccccc4O)n[nH]c3C(=O)N2Cc2ccncc2)cc1OCC (centres undefined) the results were Pol beta inh 14.5%, TDP1 inh 4.7%, POLI inh -7.3%, Pol eta inh -10.0% and POLK inh -14.5%.
For c1ccc(-c2ccccc2OCCOCCN2CCOCC2)cc1 the results were Pol beta inh 50.1µM*, TDP1 inh 6.8%, POLI inh -8.1%, Pol eta inh -5.7% and POLK inh 0.4%.
